In the library only some 21% were active in any assay of this set; here they are far more common.
Cycloheximide cs = Cycloheximide Counterscreen for Small Molecule Inhibitors of Shiga Toxin; actives 12% (n = 300,000); max response, %; cell reporter, cycloheximide protein synthesis inhibition counterscreen; in the data active = max response mostly above about 13%, no sharp cut-off; inactive = mostly below about 14%; also: read at 38.3 µM for the half of the compounds with a filed dose
Pf growth 48h = Primary qHTS for delayed death inhibitors of the malarial parasite plastid, 48 hour incubation | P. falciparum luciferase growth in erythrocytes, 48 h | Potency, µM (series often up to 28.7 µM), hits mostly inhibitors | actives 5.9% (n = 310,000) | AID 504832, 2011
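Firefly luciferase activity from engineered P. falciparum reports growth; inhibitors lower the luminescent signal. Cultures contained 2% hematocrit erythrocytes at 0.1% final parasitemia.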
Pf growth 96h = Primary qHTS for delayed death inhibitors of the malarial parasite plastid, 96 hour incubation | P. falciparum luciferase reporter growth, 96 h | Potency, µM (highest dose often 28.7 µM), usual class: inhibitors | actives 6.9% (n = 320,000)
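Infected RBCs, 2% Hct / 0.05% parasitemia final; luciferase-reporter P. falciparum; cpd 96 h, 37 C, 5% CO2; luciferase detection reagent; luminescence.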
SARS PLpro yeast = qHTS of Yeast-based Assay for SARS-CoV PLP; AID 485353, 2010; S. cerevisiae expressing SARS-CoV PLpro, growth rescue; Potency, µM (highest dose often 32.9 µM), hits mostly activators; actives 0.19% (n = 330,000); calls by dose curve; also: nearly all actives have a fitted effect of over 55% in size
NS1 function inh = qHTS Assay for Inhibitors of Influenza NS1 Protein Function. actives 0.4% (n = 270,000). Potency, µM (doses to about 46.1 µM); calls by dose curve; also: actives are rising curves; nearly all actives have a fitted effect of over 50% in size
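Recovery from NS1-induced slow growth read by OD600 in budding yeast switched to galactose assay medium (pH 6.0, -URA) at 1:100 dilution. Compound 23 nl per well; the matching strain lacking NS1 serves as control.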
Shiga inhibitor = A qHTS for Small Molecule Inhibitors of Shiga Toxin; Vero cells, Shiga toxin protein synthesis inhibition reporter; inhibition, % at 38.7 µM; actives 9.2% (n = 290,000); AID 2315, 2010; in the data active = inhibition mostly above about 28%, no sharp cut-off; inactive = mostly below about 43%
Of the large screens only hits and unclear results are named; the others gave an inactive call. Unless noted, calls follow the shape of the dose curve; as a rule, active = well fitted inhibition curve with a large enough effect; inconclusive = small, poorly fitted or top-dose-only effect, or another doubt; inactive = no such curve, though single readings can be large or run the other way.

COc1ccc(C2(C)NC(=O)N(CC(=O)c3cc(C)n(C4CC4)c3C)C2=O)cc1 (stereo unspecified)	Pf growth 48h inconclusive, Pf growth 96h 3.7µM (no result: Cycloheximide cs, NS1 function inh, Shiga inhibitor)
CCOC(=O)c1sc(NC(=O)Nc2ccc(Cl)cc2)nc1C	Cycloheximide cs 43, Pf growth 48h inconclusive, Shiga inhibitor 72
COc1ccccc1C/C(N)=N/OC(=O)c1cccs1	Cycloheximide cs 18
O=C(COC(=O)CNC(=O)c1ccc(Cl)cc1)Nc1ccc2c(c1)OCCO2	none
COc1ccc(C2(C(=O)NCc3ccco3)CCCC2)cc1OC	Pf growth 48h inconclusive
Nc1c2c(nc3sc4c(c13)CCCC4)-c1ccccc1CC2	Cycloheximide cs 50, Shiga inhibitor 97
Cc1cc(C)cc(NC(=O)CS(=O)(=O)c2cccc3nsnc23)c1	none
COC(=O)c1cccc(C(=O)Nc2cnc3ccccc3c2)n1	none
Cc1noc(C)c1-c1ccc2ncnc(NCc3ccco3)c2c1	none (no result: Pf growth 48h, Pf growth 96h, SARS PLpro yeast, NS1 function inh)
Cc1ccc[n+](CC(=O)c2ccc(Br)cc2)c1C	Pf growth 48h inconclusive
Cc1ccc(OCCn2cnc3sc(C(N)=O)c(C)c3c2=O)cc1	Pf growth 48h inconclusive (no result: NS1 function inh)
COc1ccc(C[C@H]2CN3C(=NC[C@H]3C)N2CCNC(=O)c2ccc(C)c(Br)c2)cc1	Pf growth 96h 3.7µM
N#Cc1ccc(CN(c2ccncc2)S(=O)(=O)c2ccccc2)cc1	SARS PLpro yeast inconclusive, NS1 function inh inconclusive
CN1CCN(Cc2nc(N)nc(Nc3ccc4c(c3)OCCO4)n2)CC1	Cycloheximide cs 30, Shiga inhibitor 60
Cc1cccc(NC(=O)NN2CCN(C)CC2)c1C	none
COC(=O)c1ccccc1NC(=O)C1COc2ccccc2O1 (stereo unspecified)	Cycloheximide cs 55, Shiga inhibitor 122
C=CCn1c(SCCCC)nc(O)cc1=O	Pf growth 96h inconclusive, NS1 function inh inconclusive
O=C(Nc1ccccc1O)C(c1ccccc1)c1ccccc1	none
COc1ccc(S(=O)(=O)NCC(c2cccs2)N2CCc3ccccc3C2)cc1 (stereo unspecified)	none (no result: Cycloheximide cs, NS1 function inh, Shiga inhibitor)
COc1ccc(C2CC(c3cccc(Cl)c3)n3nc(N)nc3N2)cc1 (stereo unspecified)	Pf growth 96h 9.3µM
Cc1nn(C)c(Cl)c1S(=O)(=O)N1CCC(CO)(CCc2ccccc2)CC1	none
COc1ccccc1NC(=S)N1CCN(c2nc(-c3ccccc3)cs2)CC1	none
O=c1c(Cl)c(Cl)cnn1Cc1nnc(-c2ccc(Cl)cc2)o1	Cycloheximide cs 50 (no result: NS1 function inh)
CC(C)C(NC(=O)OCc1ccccc1)C(=O)N1CCOCCOCCOCC1 (stereo unspecified)	none (no result: NS1 function inh)
COC1C=CO[C@@]2(C)Oc3c(C)c(O)c4c(O)c(c(C=NN5CCN(C)CC5)c(O)c4c3C2=O)NC(=O)/C(C)=C\C=CC(C)C(O)[C@@H](C)C(O)C(C)[C@H](OC(C)=O)C1C (stereo partly specified)	Pf growth 48h 0.95µM, Pf growth 96h 0.6µM (no result: Cycloheximide cs, SARS PLpro yeast, NS1 function inh, Shiga inhibitor)
CCN(C(=O)COC(=O)CNC(=O)c1sc2ccccc2c1Cl)C1CCCCC1	none (no result: Cycloheximide cs, NS1 function inh, Shiga inhibitor)
CCCCCc1cc(=O)oc2c(C(CCN3CCCC(C)C3)c3ccc4c(c3)OCO4)c(OC)cc(OC)c12 (stereo unspecified)	Pf growth 48h 7.38µM, Pf growth 96h 4.15µM
Cc1ccc2nc(-c3ccc(NC(=O)CN(c4ccccc4C)S(C)(=O)=O)cc3)sc2c1	Cycloheximide cs 61, Shiga inhibitor 95
C=CCc1ccc(OCc2ccc(C(=O)O)o2)c(OC)c1	Cycloheximide cs 56.0, Shiga inhibitor 86.8
CC(C)(C)OC(=O)N[C@@H](Cc1ccccc1)[C@H](O)c1ccco1	Cycloheximide cs 20
COc1ccc(-c2c[n+]3c4n2CCCCC4=C(c2ccc(Br)cc2)C3)cc1	Pf growth 48h 3.7µM, Pf growth 96h 2.1µM
CC(=O)N(c1cccc(C)c1)C1SC(=O)N(c2ccccc2)C1=O (stereo unspecified)	SARS PLpro yeast inconclusive (no result: Pf growth 96h)
O=C(O)c1cccc(S(=O)(=O)N(Cc2ccccc2)c2cccc(C(F)(F)F)c2)c1	none
O=C(CCC1CCCN(C(=O)C2CCCC2)C1)NCc1ccc(F)c(F)c1 (stereo unspecified)	Pf growth 48h inconclusive
CCOC(=O)C/C(C)=N/NC(=O)Nc1ccccc1	Cycloheximide cs 39.6, Shiga inhibitor active
O=C(C[C@@H](c1ccccc1)N1CCCCC1)c1ccccc1	none (no result: Cycloheximide cs, Pf growth 48h, Pf growth 96h, SARS PLpro yeast, Shiga inhibitor)
COc1ccccc1-n1cnc2cc(NCc3ccco3)ccc21	Pf growth 48h inconclusive
O=C(Nc1ccc(Cl)c([N+](=O)[O-])c1)c1ccco1	Cycloheximide cs 20
O=C(COC(=O)c1cnc(Cl)c(Cl)c1)NCc1cccs1	none
CC12CCC(C(=O)NNc3ccc([N+](=O)[O-])cc3)(CC1=O)C2(C)C (stereo unspecified)	none
O=C1CSC(c2cn(-c3ccccc3)nc2-c2cc3ccccc3oc2=O)N1Cc1ccco1 (stereo unspecified)	Pf growth 48h 10µM, Pf growth 96h inconclusive
CCOc1ccc(-n2nnnc2SCC(=O)N2CCOCC2)cc1	none
CCO[C@H]1OC(C(=O)N2CCN(C)CC2)=C[C@@H](C2CC2)[C@@H]1CCCO	none
Cc1ccc(-c2csc3ncnc(NCCN4CCOCC4)c23)cc1	Pf growth 48h 13.1µM, Pf growth 96h 10.4µM
O=C(N/N=C/c1ccc([N+](=O)[O-])o1)c1cc(-c2cccc(Br)c2)nc2ccccc12	Pf growth 48h inconclusive, Pf growth 96h 0.83µM
Cc1ccc(NC(=O)O/N=C/c2ccc(F)cc2)cc1	Cycloheximide cs 33, Pf growth 96h 5.9µM, Shiga inhibitor 47
COc1ccc(Nc2nc3ccccc3s2)cc1	Cycloheximide cs 49.7
CCO/C(C)=N/n1c2nc3ccccc3nc2c2c(=O)n(Cc3ccccc3Cl)c(C)nc21	Pf growth 48h 0.738µM, Pf growth 96h inconclusive
O=C(N/N=C\c1cccs1)c1sccc1-n1cccc1	Pf growth 48h inconclusive, Pf growth 96h 13µM (no result: NS1 function inh)
COc1cc(C(C)=O)ccc1OCc1nnc(-c2ccccc2Br)o1	Cycloheximide cs 16.5, Pf growth 48h inconclusive, Pf growth 96h inconclusive, Shiga inhibitor 60.4
NC(=S)Nc1ccc(F)c(F)c1F	Pf growth 48h 2.62µM
C#CCOCCOCCOCCNc1nc(N2CCN(C(=O)CCCCCCCCCCNC(=O)[C@H](CO)n3cc(CCCSC)nn3)CC2)nc(N2CCN(C(=O)CCCCCCCCCCNC(=O)[C@@H]([C@H](C)O)n3cc(C)nn3)CC2)n1	Pf growth 48h 0.29µM, Pf growth 96h 0.093µM (no result: Cycloheximide cs, NS1 function inh, Shiga inhibitor)
C=CCNC(=O)CSc1nnc(C(CC)N(C)C)n1C1CCCCC1 (stereo unspecified)	none
c1ccc2c(c1)OCCc1c-2[nH]c2ccccc12	Cycloheximide cs 14, Pf growth 96h inconclusive
COCCn1c(N)c(Sc2ccc([N+](=O)[O-])cc2)c(=O)[nH]c1=O	none
CCOC(=O)C(Cc1c[nH]c2ccccc12)NC(=O)c1ccccc1Br (stereo unspecified)	Cycloheximide cs 37.5, Shiga inhibitor 53.2
CC(=O)c1cc(-c2ccc(F)cc2)n(CCC(=O)Nc2cccnc2)c1C	Pf growth 48h 9.28µM (no result: NS1 function inh)
CCOC(=O)c1cccc(NC(=O)C2CCCN(c3nnc(N4CCCC4=O)s3)C2)c1 (stereo unspecified)	Pf growth 48h inconclusive, Pf growth 96h inconclusive
CCCOc1ccc(C(=O)N2CCN(c3ccc(NC(=O)CC)cc3Cl)CC2)cc1	Pf growth 48h 6.6µM
O=C(CN1CCCC1)N/N=C/c1c(O)ccc2ccccc12	Pf growth 96h inconclusive
CC(C)NC(=O)c1ccc(C(C)C)cc1	Cycloheximide cs 18

Screening results deposited in PubChem BioAssay by National Center for Advancing Translational Sciences (NCATS).
